The whole screen tested about 1,500 compounds, of which about 890 (59%) were called active.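 The calls were made as follows: active = inhibition of the choline-evoked signal at any tested dose together with a fitted dose-response curve; inactive = no inhibition at any dose or no curve.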 So high a share suggests a set chosen from earlier hits. Only a sample is shown. Entries with a potency or affinity are not part of this list.
target: High affinity choline transporter 1 (Homo sapiens) (UniProt Q9GZV3); experiment: CHT inhibitors, dose response, cell-based, 5-point CRC, membrane potential dye (AID 504840); conditions: HEK293-CHT, choline-induced depolarization, CHT with LV-to-AA double alanine mutation; series mostly up to 37 µM; inhibition: at the top concentration;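 also: 0% = buffer-only response and 100% = EC90 choline response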
Sequence (Q9GZV3 whole entry, looked up): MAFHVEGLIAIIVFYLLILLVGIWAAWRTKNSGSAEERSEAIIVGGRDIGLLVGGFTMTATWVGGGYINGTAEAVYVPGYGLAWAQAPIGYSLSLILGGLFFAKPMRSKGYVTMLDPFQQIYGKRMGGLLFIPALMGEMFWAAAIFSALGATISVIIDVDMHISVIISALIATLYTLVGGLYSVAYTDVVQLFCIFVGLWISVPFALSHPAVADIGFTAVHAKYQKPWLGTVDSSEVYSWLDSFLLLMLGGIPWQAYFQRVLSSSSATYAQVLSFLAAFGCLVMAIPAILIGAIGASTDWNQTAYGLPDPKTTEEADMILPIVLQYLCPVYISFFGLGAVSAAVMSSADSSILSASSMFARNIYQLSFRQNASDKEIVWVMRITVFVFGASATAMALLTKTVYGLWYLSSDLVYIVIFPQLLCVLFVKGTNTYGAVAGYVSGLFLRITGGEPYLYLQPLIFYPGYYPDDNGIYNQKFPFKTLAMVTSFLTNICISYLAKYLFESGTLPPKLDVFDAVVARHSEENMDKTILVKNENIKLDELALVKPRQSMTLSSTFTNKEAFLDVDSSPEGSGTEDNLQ

inhibition, inactive:
Cc1cc(O)ccc1C1(c2ccc(O)cc2C)OC(=O)c2ccccc21 28.5%
CCCCCCCCC[n+]1cccc2c3ccccc3ccc21 42.3%
Cc1c(C)n(CCc2ccccc2)c2ncnc(NN)c12 28.7%
Cn1ncc2c(N3CCC(Cc4ccccc4)CC3)ncnc21 33.5%
O=C(NC1CC1)C1=C[C@H](c2ccc(Br)cc2)C[C@H](OCc2ccc(CO)cc2)O1 52.6%
Cn1nc(C(F)(F)F)c(-c2ccccc2)c1NC(=O)c1ccco1 58.8%
O=C(Nc1ccccc1Cl)C1CCCN(c2ncnc3c2nc2n3CCCCC2)C1 (stereo not given) 79.8%
O=C(Nc1ccc(Cl)cn1)C1CCCN(c2ncnc3c2nc2n3CCCCC2)C1 (stereo not given) 53.9%
O=C(N/N=C/c1cccc(Oc2ccccc2)c1)c1cccc(O)c1 25.8%
O=c1cc(CN2CCN(c3ccccc3O)CC2)nc2sccn12 51.6%
O=c1cc(CSc2nc3cc(Cl)ccc3o2)nc2sccn12 48.6%
O=C(Cn1nc(C(F)(F)F)c2c1CCCC2)NC1CCCC1 15.2%
O=C(Cn1nc(C(F)(F)F)cc1C1CC1)NCc1ccccc1F 3.99%
Clc1cccc(CNCCNCc2cccc(Cl)c2)c1 27.9%
O=C(CSc1nnc(Cc2ccsc2)o1)c1ccccc1 45.5%
CC(C)(C)OC(=O)NCCc1nnc(SCc2ccc(Cl)cc2)o1 24.7%
CCOC(=O)c1[nH]c(C=O)c(C(=O)OCC)c1C 38%
C=CCn1c(CSc2nc3ccccc3s2)nnc1SCC(=O)NCc1ccccc1 42.6%
O=C(CSc1nccn1-c1ccc(F)cc1)NCc1ccc(F)cc1 30.9%
Cc1nc2cc(C(=O)N3c4ccccc4CC3C)ccc2s1 (stereo not given) 45.4%
CCN1CCN(C(=O)CCc2nc3ccccc3n2-c2ccccc2)CC1 64%
COc1ccc(-c2cc(C(=O)NCCCN3CCOCC3)c3cc(C(C)C)ccc3n2)cc1 29.7%
CC(=O)c1cccc(OCC(=O)c2cc(C)n(-c3cc(C)on3)c2C)c1 24%
N#C/C(=C\c1ccc(O)c(Br)c1)C(=O)NCc1ccccc1 24.4%
COc1ccccc1NS(=O)(=O)c1ccc(O)c(C(=O)OCC(=O)c2ccc(Cl)cc2Cl)c1 5.73%
Cc1c(Cl)cccc1NCC(=O)NN=C1CCCC1 48.2%
Cc1nc(SC2CC(=O)N(c3cc(Cl)cc(Cl)c3)C2=O)nc2c1CCCC2 (stereo not given) 18.9%
COc1ccc(OC)c(Cc2nnc(CCC(=O)N3CCN(C4CCCC4)CC3)o2)c1 50.6%
CC(C)(C)c1cc(C(=O)N/N=C/c2ccc(F)cc2)n(-c2ccccc2)n1 37.8%
Cc1ccc(S(=O)(=O)N/N=C/c2cc(Br)ccc2O)cc1 53.1%
Cc1cc(/C=N/NC(=O)C(=O)NCc2ccccn2)c(C)n1-c1ccccc1 59.3%
CCOC(=O)c1cc2c(s1)-c1c(C)cccc1OC2 -5.26%
Cc1ccccc1NC(=S)NNC(=O)c1ccncc1 1.63%
COc1ccc(C(=O)NC(=S)NNC(=O)c2ccc(C)cc2)cc1 27.9%
Cc1ccc(C)c(NC(=O)c2cccc(Oc3ccc([N+](=O)[O-])cc3Cl)c2)c1 29.1%
O=C(Nc1ccc(F)cc1)N1CCN(CCc2ccccc2)CC1 32.2%
Cc1ccc(C#CC[N+]2(C)CCCCC2)cc1 62.4%
C#CC[N+]1(CC#Cc2ccc(C)cc2)CCCCC1 63.6%
Cc1cn([C@H](C(=O)NCCCCCCCCCCC(=O)N2CCN(C(=O)OC(C)(C)C)CC2)[C@@H](C)O)nn1 38%
CN(/N=C/c1cc(Cl)cc(Cl)c1O)C(=S)NC(C)(C)C 19.2%
O=C(CNC(=O)c1ccc(Cl)cc1Cl)OCC(=O)c1ccc2c(c1)OCCO2 56.5%
COc1cc(CCCN2C(=O)C(=O)NC[C@H]2Cc2cccc3ccccc23)cc(OC)c1OC 61.8%
CC(NC(=O)Cc1ccc(S(=O)(=O)N2CCOCC2)s1)c1ccc(Cl)c(Cl)c1 (stereo not given) 36.9%
O=S(=O)(Nc1nc2ccccc2s1)c1ccc(Cl)s1 27.1%
CCOC(=O)c1ccc(NC(=O)c2ccc(C)c(S(=O)(=O)N3CCOCC3)c2)cc1 22.8%
Cc1ccc(F)cc1NC(=O)c1ccc(NS(=O)(=O)c2ccc(Br)s2)cc1 64.1%
O=C(Nc1ccccc1)c1nnn(Cc2ccccc2)c1NC(=O)C(F)(F)F 45.3%
O=C(O)CSc1cc(C(=O)c2ccccc2O)cn2c(=O)c3c(-c4ccccc4)csc3nc12 76.9%
Cc1ccc(-c2csc3nc(SCC(=O)Nc4ccc(Cl)c(C(=O)O)c4)[nH]c(=O)c23)cc1 41.6%
O=S(=O)(Nc1nc2ccccc2nc1NCC1CCCO1)c1cc(Cl)ccc1Cl (stereo not given) 28.4%
CCCc1cc(NCCN(C)C)n2c(nc3ccccc32)c1C#N 47.7%
O=C(Nc1sc2c(c1C(=O)O)CCCC2)c1ccc(Cl)cc1 26.7%
NC(=O)c1c(NC(=O)CN2C(=O)NC(Cc3ccccc3)C2=O)sc2c1CCC2 (stereo not given) 51.4%
O=C(NC1CCCC1)C(c1cccnc1)N(CCc1ccccc1)C(=O)c1ccco1 (stereo not given) -5.07%
CC1CCC(NC(=O)c2ccc(NC3=NC4CS(=O)(=O)CC4S3)cc2)CC1 (stereo not given) 54.4%
CC1CCC(NC(=O)Cn2c3c(c(-c4ccccc4Cl)cc2=O)CCC3)CC1 (stereo not given) 44.9%
NC(N)=Nc1nc(CCN2C(=O)c3ccccc3C2=O)cs1 59.8%
CCN(CC)S(=O)(=O)c1cc(C(=O)N2CCc3ccccc32)ccc1Cl 14.8%
CC(C)n1c(O)c(N=NC(=O)CNC(=O)Cc2ccc(Cl)cc2)c2ccccc21 50.6%
CCCCn1nc2cc(C(=O)NC3CCc4ccccc43)ccc2c1OCC (stereo not given) 48%
Cc1ccc(NC(=O)CN(C)C(=O)COC(=O)CNS(=O)(=O)c2ccc(Br)cc2Cl)cc1 62.6%
CC(Oc1ccc(Cl)cc1Cl)C(=O)Nc1ccc(S(=O)(=O)Nc2cnc3ccccc3n2)cc1 (stereo not given) 71.6%
O=C(Nc1ccc(S(=O)(=O)Nc2nccs2)cc1)c1c(F)c(F)c(F)c(F)c1F 41.6%
O=C1C[C@H]2[C@H](CO)[C@@H](OC(=O)c3ccc(-c4ccccc4)cc3)C[C@H]2O1 47.8%
CC1(C)C(C=C(Cl)Cl)C1C(=O)Nc1ccc(S(=O)(=O)Nc2ncccn2)cc1 (stereo not given) 48.7%
O=C(Nc1ccc(S(=O)(=O)Nc2cnc3ccccc3n2)cc1)c1ccc(Cl)c([N+](=O)[O-])c1 39.5%
CCC(Oc1ccccc1C)C(=O)Nc1ccc(S(=O)(=O)Nc2cc(C)on2)cc1 (stereo not given) 47.4%
COC(=O)C1=C(N)Oc2cc(C)n(CCc3ccccc3)c(=O)c2C1c1cccnc1 (stereo not given) 27.2%
CC(OC(=O)c1cc2sccc2n1C)C(=O)NC(C)(C)C (stereo not given) 49.4%
COc1ccc(N2CCN(CC(=O)Nc3c(C)cc(C)cc3C)CC2)cc1 28.8%
CN(C)c1ccc(Nc2c3c4c(cccc4n(C)c2=O)C(=O)c2ccccc2-3)cc1 38.4%
O=C(CC(=O)c1c(F)cccc1Cl)c1ccccc1O 51%
CCCCOC(=O)c1ccc(NC(=O)c2cc(Cl)c(Cl)cc2C(=O)O)cc1 43.3%
CC(=O)c1cc2c(cc1NC(=O)CCNC(=O)c1ccccc1Cl)OCO2 49.1%
CCCCNS(=O)(=O)c1ccc(NC(=O)Cc2ccccc2[N+](=O)[O-])cc1 56.2%
Cc1ccc2[nH]c3c(c2c1)CN(C(=O)CN1CCN(Cc2ccc4c(c2)OCO4)CC1)CC3 53.2%
CCOc1[nH]c(/N=C/c2ccco2)c(C#N)c1C#N 30.8%
CC(C)(C)C(=O)N1CCN(c2ccc(NC(=O)c3ccc4c(c3)OCCO4)cc2)CC1 40.2%
COc1ccc(C(=O)NC(=S)NNC(=O)CCc2ccccc2)cc1 23.3%
Cc1ccc(CNC(=O)N[C@@H](Cc2ccccc2)C(=O)O)cc1 10.7%
CC1=C(C(=O)OC(C)C)C(c2ccc(Br)s2)NC(=O)N1C (stereo not given) 45.8%
COC(=O)CCCCCN1C(=O)NC(C2CC2)C(C(=O)OCc2ccccc2)=C1C (stereo not given) 22.5%
CCOC(=O)c1cnc2c(Cl)cc(Cl)cc2c1NCCOCCO 66.2%
O=C(CS(=O)(=O)Nc1ccc(F)cc1Cl)Nc1ccc(F)cc1Cl 26.4%
CC(C(=O)NC1CCS(=O)(=O)C1)N1C(=O)/C(=C/c2ccc(Cl)cc2)SC1=S (stereo not given) 45%
Cc1ccc(S(=O)(=O)NCCC(=O)NC(C)CCc2ccccc2)cc1 (stereo not given) 46.8%
Cc1n[nH]c(=O)c2c(NC(=O)CSc3nc4ccccc4c(=O)n3C(C)C)oc(C)c12 66.6%
CC(C)n1c(=S)[nH]c2cc(Cl)ccc21 54.5%
CCn1cc(C(=O)N(CCC(C)C)c2c(N)n(Cc3ccccc3)c(=O)[nH]c2=O)c(=O)c2ccc(C)nc21 41.2%
Fc1ccc(-c2nc3c(-c4ccc(F)cc4)cnn3cc2CCN2CCOCC2)cc1 44.1%
CN1CCN(c2ccc(NC(=O)c3ccc(Cl)cc3Cl)cc2)CC1 46%
CSC1=C(C#N)C(c2ccncc2)C(C(=O)Nc2ccccc2)=C(C)N1 (stereo not given) 42.5%
CCN(CCNC(=O)CN1CCN(Cc2ccc(Cl)cc2)C1=O)c1ccccc1 0.273%
Cc1ccccc1Nc1c(-c2ccncc2)nc2ccc(Br)cn12 31%
Cc1ccc(NC(=S)Nc2cccc3cnccc23)cc1C 66.3%
Cc1ccc(NC(=S)Nc2ccc(F)cc2)cc1C 44.3%
COc1ccc([N+](=O)[O-])c(S(=O)(=O)c2ccccc2)n1 39.3%
Cc1cc2c(ncn2Cc2ccccc2)c([N+](=O)[O-])c1C 76.9%
COc1ccc(OCc2cccc(C(=O)Nn3cc([N+](=O)[O-])cn3)c2)cc1 34.8%
CCN(CC)S(=O)(=O)c1ccc(/C=C/C(=O)NC2CCCCC2)cc1 61.1%
CC(C)c1cc(C(=O)NNC(=S)NC2CCCCC2)cs1 25.6%
COc1ccc(S(=O)(=O)N2CCC(C(=O)N3CCc4ccccc4C3)CC2)cc1 51%
O=C(CCc1ccc(S(=O)(=O)N2CCOCC2)cc1)N1CCc2ccccc2C1 48.3%
CNCC(O)c1ccc(O)c(O)c1 (stereo not given) 53.6%
C#CC[N+](CC)(CC)CC#Cc1ccccc1 61.8%

Source: PubChem BioAssay AID504840 (Johns Hopkins Ion Channel Center, 2011)
